HT1080 IDH1KD tx – HT-1080 IDH1 knockdown cell toxicity (counter line). HT-1080 IDH1 knockdown viability, ATP luminescence, 48 h. Potency, µM (highest dose often 46.1 µM), for inactives: at the top dose activity, negative = toxicity, actives largely listed as cytotoxic. AID 686971. hit rate 2% among 360,000;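 further: potency means the concentration at half of the fitted maximal effect; 0% = DMSO wells and -100% = cell-free medium wells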
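Cytotoxicity counter-line: IDH1KD HT-1080, 48 h, CellTiter-Glo. Curves classed by r2, magnitude and activity.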
HT1080-NT tox – kills 2HG-producing HT-1080-NT fibrosarcoma cells | HT-1080-NT fibrosarcoma viability, CellTiter-Glo ATP luminescence, 48 h | Potency, µM (highest dose often 46.1 µM), for inactives: at the top dose activity, negative = less viability, usual class: cytotoxic | hit rate 1.6% among 360,000;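 further: NT is the 2HG producing partner of a matched IDH1 knockdown line; potency means the concentration at half of the fitted maximal effect; 0% = DMSO-treated cells and -100% = media-only wells without cells; nearly all actives have a fitted effect of over 55% in size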
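HT-1080-NT fibrosarcoma cells (2HG-overproducing), 750 cells/well in RPMI with 5% FBS, dosed after 2 h and incubated 48 h at 37C. CellTiter-Glo luminescence normalized to DMSO and no-cell wells; concentration-response curves fitted and classed.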
DT40 TDP1 CPT – growth inhibition of DT40 Tdp1-/-;hTDP1 cells with camptothecin (screen for TDP1 inhibitors); chicken DT40 Tdp1-/-;hTDP1 cells + 20 nM CPT, ATP luminescence, 48 h; hit rate 12% among 420,000; AID 686979; Potency, µM (titrated, usually from 46.2 µM), inactives show at the top dose activity change, negative = growth inhibition, most hits filed as inhibitors; further: potency means the concentration at half of the fitted maximal effect; nearly all actives have a fitted effect of over 55% in size
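Cell growth measured by CellTiter-Glo luminescence after a minimum 48 h, 37 C compound exposure with 20 nM CPT in Tdp1-knockout DT40 cells stably expressing hTDP1, seeded 400/well; qHTS titration format.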
IL-1B inflam inh – blocks inflammasome-driven IL-1 beta release; THP-1 LPS/ATP IL-1B secretion, AlphaLISA, 16 h; active compounds read low; activity change, % at 57.5 µM; hit rate 4.7% among 360,000; in the data active means activity change below about -50%; inconclusive means mostly about -30% to -49%
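THP-1 cells pretreated 1 hr with compounds (up to 57.5 uM final), then stimulated with LPS (250 ng/mL final) plus ATP (1.25 mM final); secreted IL-1B measured by AlphaLISA after 16 hr, decreased signal indicating inhibition.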
DT40 TDP1 no CPT – qHTS for Inhibitors of human tyrosyl-DNA phosphodiesterase 1 (TDP1): qHTS in cells in absence of CPT; DT40 Tdp1-/- hTDP1 cells, no CPT, ATP luminescence, 48 h; Potency, µM (series often up to 46.2 µM), without a hit: top-dose activity change, negative = growth inhibition, hits mostly inhibitors; hit rate 15% among 420,000; AID 686978, 2013; further: potency means the concentration at half of the fitted maximal effect; nearly all actives have a fitted effect of over 55% in size
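DT40 Tdp1-/-;hTDP1 cells, no CPT (DMSO vehicle only), 400 cells/well; compounds pin-transferred; ≥48 hr, 37 °C; CellTiter-Glo 30 min RT dark, luminescence read.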
Active calls of the source: *; i = inactive; ? = inconclusive; / = not tested or not shown; [ ] = dose if it differs, or a comment. Hits are enriched below; roughly 19% of the tested compounds scored in any of these assays. Unless noted, the call rests on the fitted dose curve; in most records, active means well fitted curve in the direction sought with a large enough effect; inconclusive means small, poorly fitted or top-dose-only effect, or another doubt; inactive means no such curve, though single readings can be large; an effect the other way counts as inactive or inconclusive. Unless noted, on the % scale 0 is the no-effect control and ±100 the full control effect.

SMILES	HT1080 IDH1KD tx	HT1080-NT tox	DT40 TDP1 CPT	IL-1B inflam inh	DT40 TDP1 no CPT
CCn1c2ccccc2c2cc(CN3CCN(Cc4ccc(Cl)cc4)CC3)ccc21	/	/	15µM*	/	?
COc1cc(-c2nc3cnccn3c2Nc2ccc3c(c2)OCCO3)ccc1O	-9%	2%	?	59	?
CC(C)Cc1ccc(CN2CCCC(NC(=O)Cn3cnnn3)C2)cc1 (configuration not stated)	0%	-11%	?	-1	-64%
CC1CCCN(C(=O)c2ccc(S(=O)(=O)Nc3ccccc3Cl)cc2)C1 (configuration not stated)	-2%	-4%	?	10	?
O=C(CNC(=O)c1ccc(Cl)c([N+](=O)[O-])c1)NCC1CCCO1 (configuration not stated)	-13%	6%	?	-5	-29%
CC(C)CNC(=O)COc1ccc(Sc2ccc(OCC(=O)NCC(C)C)cc2)cc1	-19%	-1%	?	0	1.6µM*
CCOC(=O)c1ccc(N2C(=O)c3n[nH]c(-c4cccs4)c3C2c2cccc(O)c2)cc1 (configuration not stated)	/	/	16µM*	/	21µM*
CC1CCN(S(=O)(=O)c2ccc3c(c2)C(=NO)c2cc(S(=O)(=O)N4CCC(C)CC4)ccc2-3)CC1	2.6µM*	1.5µM*	0.65µM*	-89*	0.73µM*
O=C(CSc1ncnc2c1oc1ccccc12)Nc1ccccc1F	-1%	4%	-5%	48	-11%
O=C(NN1CCN(Cc2ccccc2Cl)CC1)c1ccc(Br)cc1	-22%	-3%	-10%	6	?
O=C(Nc1ccnn1C1CCN(Cc2c[nH]c3ccccc23)CC1)c1ccccc1	-17%	-29%	-23%	?	-25%
COc1ccc(C(=O)Nc2ccc(NC(=O)c3cc(OC)c(OC)c(OC)c3)cn2)cc1	?	-22%	?	-10	-21%
CCc1ccc(S(=O)(=O)Nc2ccncc2)cc1	-2%	18%	-5%	0	0%
CNC(=O)COc1coc(CN2CCN(C(=O)c3ccco3)CC2)cc1=O	14%	2%	-10%	4	16%
CC(C)C[C@@H](CO)NS(=O)(=O)c1c(F)cccc1F	1%	0%	-1%	18	-6%
CC(=O)NC(=C(Cl)Cl)S(=O)(=O)c1ccccc1	-6%	-6%	12µM*	-100*	8.2µM*
O=C1CC(N2CCN(S(=O)(=O)c3ccccc3F)CC2)C(=O)N1c1ccccc1Cl (configuration not stated)	0%	0%	-1%	7	-13%
CC[C@@]12C(=O)N(c3ccc(C)cc3)C(=O)N1[C@H](c1ccc(Br)cc1)[C@@H]1C(=O)N(C(C)(C)C)C(=O)[C@@H]12	-6%	-15%	7.3µM*	?	?
CCN(C[C@H]1N[C@@](CC)(C(=O)OC)[C@H]2C(=O)N(Cc3ccccc3)C(=O)[C@@H]12)S(=O)(=O)c1ccc(C(C)(C)C)cc1	-2%	-2%	13µM*	-15	23µM*
Cc1ccccc1N1CCN(c2ccccc2NC(=O)/C=C\C(=O)O)CC1	-5%	6%	16µM*	16	?
CCc1ccc(C(=O)NNC(=O)c2cccc(N3C(=O)CCC3=O)c2)cc1	-3%	0%	10%	11	7%
Cc1cc(S(=O)(=O)Nc2ncnc3sccc23)ccc1F	-1%	2%	-6%	13	-12%
CS(=O)(=O)c1ncc(Cl)c(C(=O)Nc2ccc(N3CCOCC3)cc2)n1	1.6µM*	3.5µM*	1.2µM*	-102*	1.1µM*
COCCNC(=S)N(C)[C@H]1C[C@H]2c3cc(Oc4ccccc4C)ccc3CCN2C(=O)[C@H]1[C@H](C)O	0%	-7%	15µM*	-21	8.2µM*
COc1cccc(NC(=O)CSc2nnnn2C2CCCCC2)c1	-6%	-15%	-11%	-8	?
O=C(NCC1(c2ccccc2)CCCC1)c1ccccc1	5%	3%	15µM*	15	12µM*
CCOC(=O)c1ccc(N2C(=O)c3n[nH]c(C)c3C2c2ccc(OC)cc2)cc1 (configuration not stated)	?	?	-17%	-22	?
COc1ccc(C2=NN(C(=O)c3ccco3)C(c3ccco3)C2)cc1OC (configuration not stated)	-15%	-17%	29µM*	-20	18µM*
O=C(N/N=C/c1ccc([N+](=O)[O-])s1)c1ccccc1	-13%	-10%	4.6µM*	?	4.1µM*
